These results are taken from PubChem BioAssay (NCI).

Common to all, as to assay: NCI-60 one-dose screen, 48 h (100 = growth as untreated, 0 = no growth, -100 = all killed)
Common to all, as to details: 10 µM unless noted

Test [1] deals with SK-MEL-2 melanoma.
Test [2] deals with EKVX NSCLC.
The test system of test [3] is SN12C renal.
The test system of test [4] is UO-31 renal.
In test [5] the test system is TK-10 renal.
Test [6] deals with ACHN renal.
Test [7] relates to CAKI-1 renal.
Test [8] concerns A498 renal.
Test [9] relates to CCRF-CEM leukemia.
Test [10] has as its system MOLT-4 leukemia.
Test [11] relates to SR leukemia.
Test [12] relates to RPMI-8226 leukemia.
Test [13] concerns OVCAR-8 ovarian.
In test [14] the test system is OVCAR-5 ovarian.
Test [15] concerns OVCAR-4 ovarian.
The subject of test [16] is SK-OV-3 ovarian.
Test [17] has as its system IGROV1 ovarian.
Test [18] deals with OVCAR-3 ovarian.
For test [19], the system named is HS 578T breast.
Test [20] relates to NCI/ADR-RES ovarian.

About 83,000 compounds went through this panel and 20% of them were active in at least one assay; those are over-represented in the sample as a whole.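 Each cell line was grown in a 96-well plate and treated with one concentration of compound for 48 hours. Values below 10 were considered active.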 Unmarked numbers belong to inactive results. Active and inactive are the calls of the source.

With `C#CCOc1cccc(Nc2ncnc3c(NC(=O)CCl)cccc23)c1`, the growth in test [1] was 36.5%; in test [2], -19.8% (active); in test [3], 6.82% (active); in test [4], 35.4%; in test [5] it was 63.7%; in test [6], -72.4% (active). Further, the growth in test [7] was 54.9%; in test [8], 101%; in [9], -57.5% (active); in [10] it was -12.7% (active); in [11], -39.4% (active); in test [12], -40.2% (active). Also, the growth in test [13] was -0.718% (active); in test [14], 67.6%; in test [15] it was -27% (active); in test [16] it was 81.7%; in test [17], -58.9% (active); in test [18], -79% (active). The growth in test [19] is 50.6%; in [20] it was 18.8%.
For `c1ccc2[nH]c(-c3ccc(-c4nccc5c4[nH]c4ccccc45)cc3)nc2c1`, the growth in [1] is 47.3%; in [2] it was 81.2%; in test [3], 60.9%; in [4], 89.2%; in [5], 73.5%; in test [6], 71.7%. Further, the growth is 81.9% in test [7]; 68.7% in test [8]; 11.1% in test [9]; 77.1% in [10]; -4.29% (active) in test [11]; 61.1% in test [12]. In addition, the growth in [13] is 16.5%; in test [14], 129%; in test [15], 23%; in test [16], 104%; in [17], 94.5%; in test [18] it was -24.2% (active). For the same compound, the growth in test [19] was 73.7%; in test [20], 62.6%.
`C#CCOc1ccc(C2=NN(C)C3N=C(Cl)c4ncn(C)c4N23)cc1OCC#C` (stereo not given): the growth in test [1] is 105%; in [2] it was 102%; in test [3], 97.6%; in test [4], 74.6%; in [5] it was 99%; in test [6] it was 89.6%. For the same compound, the growth was 103% in test [7]; 85.4% in test [8]; 87.4% in test [9]; 82.9% in [10]; 91% in [11]; 92.4% in test [12]. The growth in [13] was 93.1%; in [14] it was 82.6%; in test [15], 102%; in test [16], 101%; in test [17], 102%; in test [18], 118%. Also, the growth is 99.9% in [19] and 88.4% in test [20].
As for `O=C(/C=C/c1cccc([N+](=O)[O-])c1)c1ccc(Nc2nc(Nc3ccc(F)cc3)nc(Nc3ccc(Cl)cc3)n2)cc1`, the growth is 70% in test [1]; 79.5% in test [2]; 88.3% in test [3]; 79.8% in test [4]; 141% in test [5]; 92% in test [6]. Also, the growth in [7] was 91.4%; in test [8] it was 110%; in test [9], 43.6%; in [10] it was 3.89% (active); in test [11], 8.59% (active); in [12] it was 32%. The growth in test [13] was 86.3%; in test [14], 62.7%; in test [15], 97.3%; in test [16], 110%; in test [17], 84.4%; in test [18], 104%. Besides, the results for the growth in test [19] and in test [20] were 106% and 83.9%, respectively.
As for `C=C1C(=O)O[C@H]2[C@H]1CC/C(CNC(=O)/C=C/c1cc(OC)c(OC)c(OC)c1)=C\CC[C@@]1(C)O[C@@H]21`, the growth in test [1] was 3.52% (active); in [2], 25.3%; in test [3] it was 28.1%; in test [4], -38.2% (active); in test [5] it was -86.5% (active); in [6], -79.6% (active). The growth in test [7] is 33.9%; in test [8] it was -9.24% (active); in [9], -10.6% (active); in [10] it was -26.6% (active); in [11], -13.8% (active); in test [12] it was -5.59% (active). In addition, the growth in [13] is 5.04% (active); in test [14] it was 15.9%; in test [15], 14.7%; in test [16] it was 64.6%; in test [17], 17.8%; in test [18], -57.5% (active). Further, the growth is 24.2% in test [19] and 76.7% in test [20].
As to `Nc1ccc(Cl)c2c(=O)c3ccccc3[nH]c12`, the growth is 81.2% in test [1]; 75.2% in test [2]; 89.2% in test [3]; 65.1% in [4]; 78.1% in test [5]; 80.8% in test [6]. In addition, the growth in test [7] was 77.7%; in test [8], 69.3%; in test [9], 100%; in test [10] it was 74.1%; in test [11], 100%; in [12], 71%. Also, the growth is 92.2% in test [13]; 93.2% in test [14]; 53.8% in test [15]; 89.2% in [16]; 94.7% in test [17]; 75.2% in [18]. Also, the growth in [19] was 98%; in test [20], 97%.
Take `COc1cc(C)cc(-c2c(-c3cc(N4CC(O)C4)nc(-c4cccnc4)n3)cnn2C)c1`: the growth in test [1] is 113%; in [2], 91.7%; in [3], 77.8%; in test [4], 76.7%; in [5] it was 99.5%; in [6], 66.5%. Besides, the growth in test [7] is 94.5%; in test [8] it was 72.8%; in [9] it was 78.9%; in test [10] it was 94.6%; in test [11] it was 88.3%; in test [12], 77.7%. For the same compound, the growth in [13] is 92.7%; in test [14], 99.9%; in test [15], 88.7%; in test [16], 118%; in test [17] it was 120%; in test [18], 101%. The growth was 80.5% in test [19] and 83.1% in [20].
